BAZ2B block – inhibitors of human BAZ2B bromodomain; Q9UIF8; AlphaScreen BAZ2B-H3K14Ac peptide displacement; Potency, µM (titrated, usually from 114 µM), usual class: inhibitors; 360,000 compounds, 4.4% hits; AID 504333; further: nearly all actives have a fitted effect of over 60% in size
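In this displacement format the biotinylated H3(5-23) peptide acetylated at Lys14 serves as ligand at 50 nM, with BAZ2B at 50 nM in PBS pH 7.4 containing 0.01% Tween-20. Donor and acceptor beads are 10 ug/mL final.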
G9a inh – blocks human histone lysine methyltransferase G9a; Q96KQ7; G9a H3K9 monomethylation, AlphaScreen, 2 h; Potency, µM (highest dose often 102 µM), usual class: inhibitors; 350,000 compounds, 8.8% hits; AID 504332; further: nearly all actives have a fitted effect of over 75% in size
Target sequence (Q96KQ7 913-1193 limits assumed): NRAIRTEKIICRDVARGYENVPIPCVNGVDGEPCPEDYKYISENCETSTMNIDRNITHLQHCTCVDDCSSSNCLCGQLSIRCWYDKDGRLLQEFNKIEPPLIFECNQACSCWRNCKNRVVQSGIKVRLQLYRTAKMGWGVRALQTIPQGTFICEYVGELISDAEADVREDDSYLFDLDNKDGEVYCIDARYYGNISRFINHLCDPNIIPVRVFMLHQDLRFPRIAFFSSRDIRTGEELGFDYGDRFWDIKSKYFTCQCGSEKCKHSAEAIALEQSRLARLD
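Step 1: enzyme (final 20 nM) with compound, 15 min RT. Step 2: substrate peptide 500 nM and SAM 20 uM, 2 h RT. Step 3: anti-H3K9me1 antibody and AlphaScreen beads, 10 min, then plate read.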
JMJD2A Tudor – blocks the human JMJD2A Tudor domain; AlphaScreen JMJD2A-Tudor / H3K4me3 peptide binding; Potency, µM (top dose mostly 114 µM), hits mostly inhibitors; 390,000 compounds, 4.4% hits; further: nearly all actives have a fitted effect of over 50% in size
HP1b binding inh – blocks HP1-beta chromodomain binding to methylated histone tails | P83916 | AlphaScreen HP1-beta / biotin-H3K9me3 peptide binding | Potency, µM (top dose mostly 114 µM), usual class: inhibitors | 390,000 compounds, 0.56% hits | AID 540317; further: nearly all actives have a fitted effect of over 70% in size
Target sequence (P83916 whole entry, looked up): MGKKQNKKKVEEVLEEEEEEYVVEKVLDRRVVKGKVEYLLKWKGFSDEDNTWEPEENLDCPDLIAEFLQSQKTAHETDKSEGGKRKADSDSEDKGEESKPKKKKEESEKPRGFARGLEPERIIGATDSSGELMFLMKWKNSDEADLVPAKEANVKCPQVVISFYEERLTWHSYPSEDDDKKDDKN
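HP1-beta protein (50 nM final) preincubated 30 min at room temperature with biotinylated H3(1-18)K9me3 peptide (50 nM) in PBS pH 7.4, 0.01% Tween-20, then compound added for 30 min. AlphaScreen streptavidin donor/nickel chelate acceptor beads (10 ug/mL final), 30 min dark, luminescence read.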
Sfp PPTase inh – Sfp phosphopantetheinyl transferase inhibition; Biochemical Sfp PPTase activity, qHTS; Q9F4F7; AID 1490; Potency, µM, actives largely listed as inhibitors; 310,000 compounds, 3.5% hits;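 further: the enzyme is Sfp with the accession as filed and its product quenches rhodamine fluorescence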
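Fluorescence-quenching assay with 15 nM Sfp, 5 uM rhodamine-CoA and 12.5 uM BHQ-2-labelled ybbR peptide in pH 7.6 Hepes/MgCl2 buffer. Enzyme was pre-incubated with compound for 15 min at room temperature. Rate was taken from the 30-min fluorescence change (525/598 nm).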
Each line names hits and unclear results; the compound was inactive in the other large screens. This is a sample that favours compounds with a hit; in the whole collection about 12% have one here. The call rests on the fitted dose curve; in most records, active means well fitted curve in the direction sought with a large enough effect; inconclusive means small, poorly fitted or top-dose-only effect, or another doubt; inactive means no such curve, though single readings can be large; an effect the other way counts as inactive or inconclusive.

Cc1ccc(C(=O)N[C@H](C(=O)OCc2nnc(-c3ccccc3)o2)C(C)C)cc1	none (no result: G9a inh)
Cc1cccc(N(CC(=O)NC2CCCCC2)C(=O)Cn2nnc(-c3ccc(C)o3)n2)c1	G9a inh 44.7µM
COc1ccc(N2CCN(C(=O)CN3C(=O)NC(c4ccc(OC)cc4)(c4ccc(OC)cc4)C3=O)CC2)cc1	JMJD2A Tudor inconclusive (no result: G9a inh)
Cc1c2ccccc2cc(Cc2ccccc2)[n+]1C	G9a inh 28µM
CSc1nnc(C)c(/C=C/NOCc2cccc(F)c2)n1	BAZ2B block inconclusive, G9a inh 22µM
Cc1cc(-n2c(C)nc3ccccc3c2=O)ccc1NC(=O)c1cccc([N+](=O)[O-])c1C	none (no result: Sfp PPTase inh)
Cc1cccc(N2CCN(C(=O)c3ccc(NC(=O)c4nsc5ccccc45)cc3)CC2C)c1 (centres undefined)	BAZ2B block inconclusive (no result: Sfp PPTase inh)
Cc1c(C(=O)O)sc2nc(/C=C/c3cccc(F)c3)[nH]c(=O)c12	BAZ2B block inconclusive
O=C(CCc1ccccc1)Nc1nccs1	none
Cc1ccc(OS(=O)(=O)c2ccccc2)c(/C=N/N=C2\NC(=O)C(C)S2)c1 (centres undefined)	JMJD2A Tudor inconclusive
Clc1cccc(N/N=C/c2ccc(N3CCOCC3)s2)c1	BAZ2B block 50µM, G9a inh 1.1µM, Sfp PPTase inh inconclusive
O=C(Cc1ccc(F)cc1)N/N=C/c1ccc(-c2ccc(Cl)c(C(=O)O)c2)o1	G9a inh inconclusive, Sfp PPTase inh 28.2µM
COc1ccc(NC2=NCCC(=O)N2Cc2cccs2)cc1	BAZ2B block inconclusive, G9a inh 45µM, Sfp PPTase inh inconclusive
CCc1ccc(C(=O)c2oc3nc(C)cc(C)c3c2N)cc1	none (no result: G9a inh)
CC(=O)Nc1ccc(S(=O)(=O)Nc2ccc3c(c2)n(C)c(=O)n3C)c(C)c1	BAZ2B block 50.1µM
Cc1cc(C(=O)CSc2nnc(-c3ccccc3)n2Cc2ccc3c(c2)OCO3)c(C)n1C	G9a inh 28µM
O=C(NCc1ccccc1F)C(=O)NCC(c1ccc2c(c1)OCO2)N1CCOCC1 (centres undefined)	JMJD2A Tudor inconclusive (no result: Sfp PPTase inh)
COc1cc(OC)c2c(C)cc(=O)oc2c1C(CCN1CCN(c2ccccc2)CC1)c1ccc2c(c1)OCO2 (centres undefined)	BAZ2B block 25.1µM, JMJD2A Tudor 28.2µM, HP1b binding inh inconclusive
CC(C)[C@H](NC(=O)c1ccccc1)C(=O)OCc1nnc(-c2ccccc2)o1	JMJD2A Tudor 22µM, HP1b binding inh inconclusive (no result: BAZ2B block)
COC(=O)c1cc(OC)c(OC)cc1NC(=O)c1cccc(OC)c1OC	none
CCNC(=S)NS(=O)(=O)c1ccc(CC)cc1	G9a inh 28.2µM, JMJD2A Tudor 25.1µM
CSS(=O)(=O)c1cccc2cccnc12	BAZ2B block 14µM, G9a inh 0.28µM, JMJD2A Tudor 3.2µM, Sfp PPTase inh 20µM
O=C(Nc1ccccc1)c1nc[nH]c1C(=O)NCc1ccccc1	none (no result: Sfp PPTase inh)
COc1cccc2c(N/N=C/c3ccc(O)c(O)c3)cc(C)nc12	BAZ2B block inconclusive, G9a inh 35µM, JMJD2A Tudor inconclusive
CCOc1ccc(CN2CCN(S(=O)(=O)c3ccc(Cl)cc3)CC2)cc1	G9a inh 2.2µM, JMJD2A Tudor inconclusive (no result: Sfp PPTase inh)
N#Cc1c(N)nc2c(c1-c1ccc3c(c1)OCO3)CCCCCC2	none
COc1ccc(NC2=NCC(=O)N2Cc2cccs2)cc1	none
COc1ccc(C(=O)CSc2nccn2C)cc1	G9a inh 50.1µM, Sfp PPTase inh 56.2µM
NS(=O)(=O)c1ccc(NC(=S)NCc2cccc(Cl)c2)cc1	G9a inh 44.7µM
COc1cc(C(=O)NC(c2ccc(Cl)cc2)c2cc(Cl)c3cccnc3c2O)cc(OC)c1OC (centres undefined)	none (no result: Sfp PPTase inh)
COC(=O)c1ccc(C23CC4(C2)[C@H](CN(Cc2ccc(C(F)(F)F)cc2)[C@@H]4c2ccccc2)C3c2ccccc2)cc1 (some centres undefined)	none
Cc1ccc(NC(=O)CSc2nnc(N)s2)cc1S(=O)(=O)N1CCOCC1	G9a inh 50.1µM (no result: Sfp PPTase inh)
Cc1cn(C2CCCCO2)c(=O)nc1NO (centres undefined)	JMJD2A Tudor 89.1µM (no result: BAZ2B block, G9a inh, Sfp PPTase inh)
CCC(C)NS(=O)(=O)c1ccc(NC(=O)CNCc2cccs2)cc1 (centres undefined)	JMJD2A Tudor 25.1µM (no result: BAZ2B block, G9a inh, Sfp PPTase inh)
CC(=O)Nc1ccc(-c2nnn(CC(=O)c3ccc(F)cc3)n2)cc1Cl	none
Cc1ccc(Cl)cc1NC(=O)Cn1nc(-c2cccs2)ccc1=O	none
COc1ccccc1N1CCN(C(CNS(=O)(=O)c2ccccc2)c2cccnc2)CC1 (centres undefined)	G9a inh inconclusive
O=[N+]([O-])c1cccc(S(=O)(=O)NCCOc2cccc3cccnc23)c1	none
CCCc1c(NC(=O)Nc2ccc(F)cc2)cnn1-c1ccc(Cl)cc1	none
O=C(CCc1ccccc1)NC(c1cccs1)c1cc(Cl)c2cccnc2c1O (centres undefined)	G9a inh inconclusive
O=C(O)[C@@H]1CN[C@@H](C(=O)O)C1	none (no result: BAZ2B block, JMJD2A Tudor, HP1b binding inh)
Cc1noc(C)c1CSc1ccc2ccccc2n1	Sfp PPTase inh 79µM
COc1ccc(O)c(/C=N/c2sc(C)c(C)c2C#N)c1	G9a inh inconclusive, JMJD2A Tudor 79µM, HP1b binding inh inconclusive, Sfp PPTase inh inconclusive
O=C1OCCN1CCNCc1cn(-c2ccc(F)cc2)nc1-c1ccccc1Cl	G9a inh inconclusive
Cc1cc(SCNC(=O)c2ccccc2)nc(C(C)C)n1	G9a inh 32µM, Sfp PPTase inh inconclusive
CCSc1nc2ccccc2n1C(=O)/C=C/c1ccc(OC)c(OC)c1	G9a inh inconclusive, Sfp PPTase inh 56µM
COc1ccc(CCN(C)CC(O)c2ccccc2)cc1OC (centres undefined)	BAZ2B block inconclusive, G9a inh 28µM, JMJD2A Tudor 2.5µM, HP1b binding inh inconclusive, Sfp PPTase inh inconclusive
NC(=O)c1ccc2c(c1)S(=O)(=O)c1ccccc1C2=O	none
COc1ccc(N2C(S)=C(C#N)C(=O)NC2c2ccco2)cc1 (centres undefined)	G9a inh 35µM, Sfp PPTase inh 28µM
Cc1ccc(-c2nc(-c3ccccn3)no2)cc1	none
COc1ccc(NC(=O)CCS(=O)(=O)c2ccc3c(c2)NC(=O)C(C)S3)cc1OC (centres undefined)	JMJD2A Tudor 18µM
COCCn1c(SCC(=O)c2ccc(CNC(C)=O)o2)nc2ccccc2c1=O	JMJD2A Tudor 79µM
CCOc1ccc(-c2c(C)nn3c(C)c(C(=O)NCCc4ccc(Cl)cc4)cnc23)cc1OCC	BAZ2B block inconclusive (no result: Sfp PPTase inh)
Cn1nc(CC(=O)Nc2ccc3c(c2)OCCO3)c2ccccc2c1=O	none
CCOc1ccc(/C=N/N(C)c2ccccc2)cc1OC	BAZ2B block 31.6µM, G9a inh 50.1µM, JMJD2A Tudor 44.7µM, HP1b binding inh inconclusive

Assay outcomes: PubChem BioAssay, National Center for Advancing Translational Sciences (NCATS)
